# Measurements published in PubChem BioAssay (NCI).
# Compounds without any hit were thinned out: in the full panel of roughly 83,000, 20% have a hit.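 Interpretation: 100, growth as untreated; towards 0, rising growth inhibition; 0, no net growth; 0 to -100, cell death. Compounds scoring below 10 were considered active.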 The source made the active and inactive calls.
# Test system: KM12 colon
# Experiment: NCI-60 one-dose screen, 48 h (100 = growth as untreated, 0 = no growth, -100 = all killed)
# Conditions: 10 µM unless noted
row,SMILES,growth
1,COc1ccc(C(=O)c2c(N)nc3n2CCCC3)cc1OC,101% (inactive)
2,O=C(CSc1ccc(Cl)cc1)Nc1ccc(-c2nc3ccccc3s2)c(Cl)c1,23% (inactive)
3,O=C1C=CC(=O)N1CO,128% (inactive)
4,COc1ccc2[nH]c(C(=O)OCc3ccc4cccc(O)c4n3)cc2c1,10.7% (inactive)
5,COc1ccc(C(=O)C(C#N)c2cc(OC)c(OC)c(OC)c2)cc1 (centres undefined),115% (inactive)
6,Nc1cc2nc3ccccc3oc-2cc1=O,32.4% (inactive)
7,C=CCn1c(C)nc2cc(Nc3nc(N4CCOCC4)nc4nc[nH]c34)ccc21,101% (inactive)
8,COc1cc2c(cc1OC)C(=O)C(Br)CC2 (centres undefined),88.9% (inactive)
9,O=c1c2sc3ncc(Cl)cc3c2nnn1-c1cccc(Cl)c1,87.4% (inactive)
10,CCCc1n(Cc2ccc3ccccc3c2)c2ccccc2[n+]1Cc1ccc2ccccc2c1,-75% (active)
11,COc1cc(CN2CCO[C@H](COc3cccc(F)c3)C2)ccc1Cl,69% (inactive)
12,CCOC(=O)c1ccc(NC(=O)NC2=NCCS2)cc1,15.5% (inactive)
13,O=C(OCc1ccc2c(Br)cc(Br)c(O)c2n1)c1cc2ccccc2[nH]1,-19% (active)
14,O=C1c2ccccc2C2N1CCC1CCc3ccccc3N12 (centres undefined),108% (inactive)
15,CCCCCCCCNC(C)C(O)c1ccc(SC(C)C)cc1 (centres undefined),-72.1% (active)
16,COc1cc(/C=C/C(=O)c2ccc(NC(=O)CSc3nnc(-c4ccc(Cl)cc4)n3-c3ccccc3)cc2)cc(OC)c1OC,67.9% (inactive)
17,O=C(c1ccccc1)N(CCCCl)C(=O)N(CCCCl)C(=O)c1ccccc1,88.3% (inactive)
18,Cc1cc(C)cc(Nc2cc(C)nc3nc(C(F)(F)F)nn23)c1,25.7% (inactive)
19,Clc1ccc(Nc2ncnc3c2sc2ncccc23)c(Cl)c1,50.8% (inactive)
20,Cc1ccc(Nc2nc(NCCO)c3ccccc3n2)cc1C,9.68% (active)

row,SMILES,growth
1,COc1cc(NCCCCC(C)N)c2nccc(C)c2c1 (centres undefined),94.7% (inactive)
2,NC(=O)c1noc(C(=O)c2ccccc2)c1N,98.7% (inactive)
3,O=C(NO)c1ccc(NCc2csc3ccccc23)cc1,66.9% (inactive)
4,CC1=NC(c2ccc(Cl)cc2)C2=C(N1)/C(=C/c1ccc(Cl)cc1)CCC2 (centres undefined),38% (inactive)
5,COc1ccc(-c2nnc(SCC(=O)Nc3ccc(C(=O)/C=C/c4ccc(Cl)cc4)cc3)n2-c2ccccc2)cc1,98.2% (inactive)
6,Oc1[nH]c2ccccc2c1/C=c1/ccc2c(c1)N=C(c1ccc(C(F)(F)F)cc1)N=2,31.6% (inactive)
7,Fc1ccc(-c2nnc(N3CCOCC3)c3ccccc23)cc1,109% (inactive)
8,COc1ccc2cc(-c3nc(C)c(C(C)=O)c(-c4ccc(C)cc4)n3)ccc2c1,91.7% (inactive)
9,C/C(=N\OC(=O)Nc1cccc(Cl)c1)c1ccccc1,109% (inactive)
10,Cc1ccc(O)c(Cc2ccccc2)c1,103% (inactive)
11,Oc1c(C(c2ccc(F)cc2)N2CCCCC2)ccc2cncnc12 (centres undefined),16.2% (inactive)
12,COc1ccc2[nH]cc(C(c3ccc(Cl)cc3)N3CCCC3)c2c1 (centres undefined),101% (inactive)
13,COc1cc2c(cc1C)NC(=O)/C2=C\c1c[nH]c2ccccc12,24.3% (inactive)
14,C=CCn1c(SCC(=O)Nc2ccc(/C(C)=N\O)cc2)nnc1-c1cc(-c2ccc(Cl)cc2)nc2ccccc12,16.5% (inactive)
15,COc1cccc2nc(Nc3cccc(NC(=O)c4cc(N5CCOCC5)cc(C(F)(F)F)c4)c3)ccc12,52.3% (inactive)
16,Cc1ccc(CSCc2ccc(C(=O)NC3CC3)o2)cc1,46.4% (inactive)
17,Cc1n(Cc2ccc3ccccc3n2)cc[n+]1Cc1ccc2ccccc2c1,5.21% (active)
18,Cc1ccc(S(=O)(=O)NC(CCC(=O)Nc2ccc(Cl)cc2)C(=O)Nc2ccc(Cl)cc2)cc1 (centres undefined),12.8% (inactive)
19,O=C1Nc2ccccc2/C1=C/c1c[nH]c2ccccc12,23.1% (inactive)
